The list is not random: actives were taken first. Their share in the collection is about 0.35%.
GRP78 ERSR act: ER stress response induction in glioma; 0.02% of 420,000 active; Potency, µM, inactives show at the top dose activation, actives largely listed as activators; U87-MG GRP78 promoter luciferase reporter, 16 h; also: potency is read from the fitted curve at half-maximal effect; series mostly up to about 76 µM; % of control where 0% means no effect; nearly all actives have a fitted effect of over 35% in size
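Stably transfected U87-MG human glioma cells carrying a GRP78-based luminescent sensor were seeded at 1000 cells/well, pin-dosed with compounds and incubated 16 h. Luciferase reagent was then added, and end-point luminescence was read after 10 min at room temperature.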
Vif-APOBEC3G blk: Vif-A3G binding inhibition; Q9HC16; Potency, µM (titrated, usually from 46.1 µM), for the others: top-dose activity, negative = active, usual class: inhibitors; 0.076% of 410,000 active; HeLa A3G-eYFP + Vif (tagged APOBEC3G with the HIV-1 protein that degrades it), YFP fluorescence, overnight; also: potency is read from the fitted curve at half-maximal effect; % is scaled to controls: 0 for no effect and ±100 for the full control effect; nearly all actives have a fitted effect of over 60% in size
Target sequence (Q9HC16 whole entry, looked up): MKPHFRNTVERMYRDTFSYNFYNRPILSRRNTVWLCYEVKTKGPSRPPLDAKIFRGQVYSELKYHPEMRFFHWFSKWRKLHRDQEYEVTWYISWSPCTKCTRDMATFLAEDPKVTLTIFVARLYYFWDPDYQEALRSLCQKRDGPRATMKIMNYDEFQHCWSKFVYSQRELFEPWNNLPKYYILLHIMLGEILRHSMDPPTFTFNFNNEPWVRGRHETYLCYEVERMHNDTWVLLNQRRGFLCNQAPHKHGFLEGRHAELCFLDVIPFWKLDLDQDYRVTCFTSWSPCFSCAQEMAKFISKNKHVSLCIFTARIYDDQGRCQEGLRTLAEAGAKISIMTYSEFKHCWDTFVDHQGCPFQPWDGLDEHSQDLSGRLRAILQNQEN
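Read-out is eYFP fluorescence (Ex 488/Em 500-530) from Vif-expressing HeLa A3G-eYFP cells; more signal means A3G escaped Vif-mediated degradation. Cells plated overnight, compound pinned in, incubated overnight at 37 deg C.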
Vif-A3F inh: Vif-A3F binding inhibition; HeLa A3F-eYFP + Vif (tagged APOBEC3F with the HIV-1 protein that degrades it), YFP fluorescence increase; Potency, µM (doses to about 46.1 µM), for the others: at the highest dose activity, negative = active; 0.2% of 390,000 active; AID 602313; also: potency is read from the fitted curve at half-maximal effect; % of control where 0% means no effect; nearly all actives have a fitted effect of over 65% in size
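HeLa cells stably expressing A3F-eYFP plus Vif, plated and incubated overnight at 37 deg C, then exposed to compounds overnight at 37 deg C. Blocked degradation read as raised yellow fluorescence (Ex 488/Em 500-530).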
Epigenetic reg: epigenetic control regulation, reporter derepression. 0.2% of 280,000 active. murine LDR cells, GFP reporter derepression, 30 h. AID 1865. Potency, µM (titrated, usually from 53.9 µM), without a hit: top-dose GFP activation, hits mostly activators; also: potency is read from the fitted curve at half-maximal effect; % of control where 0% means no effect; nearly all actives have a fitted effect of over 60% in size
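In this reporter-derepression format, murine cells bearing a silenced integrated CMV-GFP locus incubate with test compound (30 h, 37 C), then are washed and imaged; fluorescent objects of 20–120 um count as induced cells.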
C127i cell count: changes parental c127i cell counts in epigenetic modulator counter-screen | shares compounds with Epigenetic reg | mouse c127i parental cells, fluorescent cell count, 30 h | Potency, µM, for the others: at the highest dose fluorescent cell count, usual class: activators | 20% of 60 active
HCC4017 viab: reduces HCC4017 lung cancer cell viability among epigenetic modulators. shares compounds with Epigenetic reg. HCC4017 NSCLC viability, CellTiter-Glo ATP luminescence, 72 h. Potency, µM (doses to about 46.1 µM), inactives show top-dose activity change, negative = cytotoxicity, most hits filed as cytotoxic. 30% of 45 active
H358 viab: epigenetic modulators: cytotoxicity in H358 lung cancer cells. shares compounds with Epigenetic reg. H358 NSCLC viability, ATP luminescence, 72 h. Potency, µM (doses to about 46.1 µM), for inactives: at the highest dose activity change, negative = viability loss, hits mostly cytotoxic. 30% of 45 active. AID 493074
The depositor's hits bear a star; ? = inconclusive; / = not tested or not shown. Calls follow the shape of the dose curve; as a rule, active = well fitted curve in the direction sought with a large enough effect; inconclusive = small, poorly fitted or top-dose-only effect, or another doubt; inactive = no such curve, though single readings can be large; an effect the other way counts as inactive or inconclusive.

SMILES	GRP78 ERSR act	Vif-APOBEC3G blk	Vif-A3F inh	Epigenetic reg	C127i cell count	HCC4017 viab	H358 viab
CN(C)S(=O)(=O)c1cccc(NC(=S)N/N=C/c2ccco2)c1	0%	-4%	8%	3.5µM*	6%	-1%	-3%
N#CC1=C(N)n2c(s/c(=C\c3cccs3)c2=O)=C(C#N)C1c1cccs1 (centres undefined)	2%	?	?	10µM*	14µM*	/	/
CNC(=O)C1(C(F)(F)F)CC(CCCO)CCCO1 (centres undefined)	-6%	2%	/	/	/	/	/
C[n+]1ccc(/C=C/c2ccc(F)cc2)c2ccccc21	-6%	8%	/	/	/	/	/
O=C(N/N=C/c1ccccn1)c1cc(-c2ccc(Cl)cc2)nc2ccccc12	?	?	?	5µM*	3%	?	?
COc1ccc(N2CCN(C(=O)c3ccc(Cn4nc(C)c([N+](=O)[O-])c4C)o3)CC2)cc1	-3%	-12%	-25%	/	/	/	/
COc1ccc2c(C)nc(Nc3nc(-c4ccccc4)cc(=O)[nH]3)nc2c1	-6%	-7%	9%	3.5µM*	6%	8.9µM*	4.4µM*
Cc1nc2cnc(Oc3ccccc3)nc2n(C2CC2)c1=O	0%	/	/	/	/	/	/
CCc1ccc(NC(=O)C2CCC(CNS(=O)(=O)c3ccc4c(c3)CC(C)N4C(C)=O)CC2)cc1 (centres undefined)	-1%	7%	0%	?	1%	?	-11%
O=C(NCCc1ccc(F)cc1)c1cccc2c1C(=O)c1ccc(N3CCC(Cc4ccccc4)CC3)cc1S2(=O)=O	-6%	?	?	/	/	/	/
